From the supplement of paper PMC10849652
The full data set covers some 7,900 targets. This sample favours those with a hit. About 0.6% of all pairs of compound and target were hits.

Legend:
Assay in all cases: log2 fold change, soluble protein after heating vs DMSO (PISA); higher = thermal stabilisation; K562 cells, 10 uM, 30 min; active = over 0.2 and 3.5 SD of the protein, either way, in both replicates (recomputed)
erlotinib = compound: C#Cc1cccc(Nc2ncnc3cc(OCCOC)c(OCCOC)cc23)c1 [erlotinib]
Summary of the method: (§1)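 Aliquots of K562 cells (2×10^6 cells/mL) treated with 10 μM compound for 30 min were heated for 3 min over 48°C-58°C. After pooling and extraction in PBS with 0.5% NP-40 at 4°C, soluble protein from a 21,000xg, 90 min spin was quantified by TMTpro 16plex LC-MS/MS with channel sums equalised. Thermal stability is expressed against control samples, from duplicates, as a log2 fold change.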

[1] = compound: C/C(=N\NC(=O)C1=CC(=CC=C1)S(=O)(=O)N2CCOCC2)/C3=C(C=CC(=C3)Cl)O
Summary of the method: as §1

[2] = compound: C1=CC(=C(C=C1Cl)C2=NC3=NC=CN=C3C(=N2)NC4=CC=NC=C4)F
Summary of the method: as §1

[3] = compound: C1=CC(=CC=C1C2=NC3=C(N2)C=C(C=C3)C(=O)N)OC4=CC=C(C=C4)Cl
Summary of the method: as §1

[4] = compound: C1=CC2=C(C=CC(=C2)/C=C\3/C(=O)NC(=NCC4=CC=CS4)S3)N=C1
Summary of the method: as §1

[5] = compound: C1=CC2=NC=CN=C2C=C1/C=C/3\C(=O)NC(=O)S3
Summary of the method: as §1

[6] = compound: C1=CC=C(C=C1)C2=NC(=C(N2)C3=CC=NC=C3)C4=CC(=C(C=C4)Cl)O
Summary of the method: as §1

[7] = compound: C1=CC=C2C(=C1)C3=NNC4=CC=CC(=C43)C2=O
Summary of the method: as §1

[8] = compound: C1CCN(C1)C(=O)NC2=CC=CC(=C2)NC3=NC=C(C(=N3)NCCC4=CN=CN4)Br
Summary of the method: as §1

[9] = compound: C1CN(CCC1(CC2=CC=C(C=C2)Cl)N)C3=NC=NC4=C3C=CN4
Summary of the method: as §1

IRAK-1-4 Inhibitor I = compound: C1COCCN1CCN2C3=CC=CC=C3N=C2NC(=O)C4=CC(=CC=C4)[N+](=O)[O-] [IRAK-1-4 Inhibitor I]
Summary of the method: as §1

ibrutinib = compound: C=CC(=O)N1CCC[C@@H](n2nc(-c3ccc(Oc4ccccc4)cc3)c3c(N)ncnc32)C1 [ibrutinib]
Summary of the method: as §1

[10] = compound: CC(=O)c1cnc2ccc(-c3cc(Cl)c(O)c(Cl)c3)nc2c1N[C@H]1CC[C@H](CN(C)C)CC1
Summary of the method: as §1

ralimetinib = compound: CC(C)(C)Cn1c(N)nc2ccc(-c3[nH]c(C(C)(C)C)nc3-c3ccc(F)cc3)nc21 [ralimetinib]
Summary of the method: as §1

[11] = compound: CC(C)(O)CC(=O)NCCn1ccc2ncnc(Nc3ccc(Oc4cccc(C(F)(F)F)c4)c(Cl)c3)c21
Summary of the method: as §1

[12] = compound: CC(C)C1=C2N=C(C=C(N2N=C1)NCC3=CC=CC=C3)NCCCCCCN
Summary of the method: as §1

[13] = compound: CC(C)C[C@@H](C=O)NC(=O)[C@H](CC(C)C)NC(=O)[C@H](CC(C)C)NC(=O)OCc1ccccc1
Summary of the method: as §1

pinometostat = compound: CC(C)N(C[C@H]1O[C@@H](n2cnc3c(N)ncnc32)[C@H](O)[C@@H]1O)[C@H]1C[C@@H](CCc2nc3cc(C(C)(C)C)ccc3[nH]2)C1 [pinometostat]
Summary of the method: as §1

[14] = compound: CC1=C(C(CC(=O)N1)C2=CC=C(C=C2)C(F)(F)F)C(=O)NC3=C(C=C4C(=C3)C=NN4)F
Summary of the method: as §1

[15] = compound: CC1=C(C2=C(C=C1)C(=O)C3=CC=CC=C3N2CCCN)C
Summary of the method: as §1

Measured: log2 fold change

MRPS5 (UniProt P82675)
inactive: erlotinib -0.077 | [1] 0.038 | [2] 0.009 | [3] 0.193 | [4] 0.007 | [5] -0.008 | [6] 0.027 | [7] 0.158 | [8] -0.035 | [9] -0.085 | IRAK-1-4 Inhibitor I -0.071 | ibrutinib 0.057 | [10] -0.019 | ralimetinib 0 | [11] -0.088 | [12] -0.083 | [13] 0.078 | pinometostat 0.056 | [14] -0.112 | [15] -0.207

NCKAP1 isoform 2 (UniProt Q9Y2A7)
inactive: erlotinib -0.019 | [1] 0.096 | [2] 0.056 | [3] 0.02 | [4] 0.015 | [5] 0.02 | [6] 0.024 | [7] -0.003 | [8] -0.037 | [9] 0.027 | IRAK-1-4 Inhibitor I 0 | ibrutinib 0.002 | [10] -0.063 | ralimetinib 0.07 | [11] -0.038 | [12] -0.047 | [13] -0.037 | pinometostat 0.01 | [14] 0.017 | [15] -0.009

NEDD4L (UniProt Q96PU5)
Sequence of UniProt Q96PU5 (Q96PU5 whole entry, looked up): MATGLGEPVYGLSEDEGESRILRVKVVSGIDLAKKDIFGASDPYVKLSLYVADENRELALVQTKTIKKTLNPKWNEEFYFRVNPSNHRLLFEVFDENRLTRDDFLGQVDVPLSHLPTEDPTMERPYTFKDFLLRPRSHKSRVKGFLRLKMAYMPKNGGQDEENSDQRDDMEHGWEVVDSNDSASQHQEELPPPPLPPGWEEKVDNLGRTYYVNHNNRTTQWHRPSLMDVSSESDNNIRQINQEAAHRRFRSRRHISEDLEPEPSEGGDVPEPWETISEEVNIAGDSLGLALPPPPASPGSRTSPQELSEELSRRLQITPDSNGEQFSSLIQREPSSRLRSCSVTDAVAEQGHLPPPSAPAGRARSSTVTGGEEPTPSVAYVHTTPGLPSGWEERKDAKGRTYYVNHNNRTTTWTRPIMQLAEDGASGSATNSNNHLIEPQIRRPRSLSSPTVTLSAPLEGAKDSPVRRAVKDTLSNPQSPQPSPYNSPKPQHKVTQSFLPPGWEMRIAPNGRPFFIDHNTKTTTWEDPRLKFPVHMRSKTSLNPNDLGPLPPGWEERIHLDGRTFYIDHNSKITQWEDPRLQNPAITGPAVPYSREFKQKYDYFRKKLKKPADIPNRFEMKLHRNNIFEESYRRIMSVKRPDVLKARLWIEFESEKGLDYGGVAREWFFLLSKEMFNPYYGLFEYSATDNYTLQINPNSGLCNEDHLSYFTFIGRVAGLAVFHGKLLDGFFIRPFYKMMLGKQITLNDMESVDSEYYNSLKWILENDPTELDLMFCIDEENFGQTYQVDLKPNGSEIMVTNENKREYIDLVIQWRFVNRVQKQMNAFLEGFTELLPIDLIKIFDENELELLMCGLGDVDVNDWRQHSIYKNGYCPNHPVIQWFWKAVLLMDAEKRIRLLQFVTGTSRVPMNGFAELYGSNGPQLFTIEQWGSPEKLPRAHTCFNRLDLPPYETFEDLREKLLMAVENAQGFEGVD
inactive: erlotinib 0.014 | [1] 0.078 | [2] -0.078 | [3] 0.005 | [4] 0.016 | [5] 0.035 | [6] 0.146 | [7] 0.019 | [8] -0.026 | [9] -0.076 | IRAK-1-4 Inhibitor I 0.026 | ibrutinib -0.002 | [10] -0.014 | [11] -0.01 | [12] -0.107 | [13] -0.059 | pinometostat 0.027 | [14] -0.017 | [15] -0.084
active: ralimetinib -0.293

NIBAN1 (UniProt Q9BZQ8)
Sequence of UniProt Q9BZQ8 (Q9BZQ8 whole entry, looked up): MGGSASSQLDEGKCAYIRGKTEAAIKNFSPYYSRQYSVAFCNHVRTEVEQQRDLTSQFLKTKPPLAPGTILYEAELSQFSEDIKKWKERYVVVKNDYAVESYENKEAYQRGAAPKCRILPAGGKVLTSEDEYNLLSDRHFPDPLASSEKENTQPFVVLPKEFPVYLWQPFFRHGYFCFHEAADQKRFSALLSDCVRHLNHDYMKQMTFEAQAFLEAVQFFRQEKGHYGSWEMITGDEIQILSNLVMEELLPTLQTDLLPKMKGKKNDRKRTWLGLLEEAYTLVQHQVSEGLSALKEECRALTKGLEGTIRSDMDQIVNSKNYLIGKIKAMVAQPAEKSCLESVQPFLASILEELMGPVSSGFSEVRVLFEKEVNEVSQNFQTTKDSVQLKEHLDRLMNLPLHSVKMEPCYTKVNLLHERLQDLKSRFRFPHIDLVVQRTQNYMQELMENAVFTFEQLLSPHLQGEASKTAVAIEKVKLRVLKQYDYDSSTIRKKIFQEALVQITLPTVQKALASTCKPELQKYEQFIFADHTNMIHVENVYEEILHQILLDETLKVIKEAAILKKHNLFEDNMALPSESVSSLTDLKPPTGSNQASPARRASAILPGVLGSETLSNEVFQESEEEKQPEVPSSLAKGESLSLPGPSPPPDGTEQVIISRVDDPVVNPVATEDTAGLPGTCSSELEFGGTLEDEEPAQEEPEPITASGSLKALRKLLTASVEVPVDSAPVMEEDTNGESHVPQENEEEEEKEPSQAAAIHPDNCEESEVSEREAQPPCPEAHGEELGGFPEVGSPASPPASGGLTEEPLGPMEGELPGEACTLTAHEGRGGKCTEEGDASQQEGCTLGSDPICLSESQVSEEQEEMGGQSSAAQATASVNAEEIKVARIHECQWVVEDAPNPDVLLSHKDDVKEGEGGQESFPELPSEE
active: [12] -0.277
inactive: erlotinib 0.014 | [1] 0.103 | [2] -0.022 | [3] 0.017 | [4] 0.058 | [5] -0.009 | [6] -0.005 | [7] -0.047 | [8] -0.017 | [9] -0.06 | IRAK-1-4 Inhibitor I -0.125 | ibrutinib 0 | [10] -0.163 | ralimetinib 0.084 | [11] -0.07 | [13] 0.037 | pinometostat 0.068 | [14] -0.002 | [15] 0.02

NUCKS1 (UniProt Q9H1E3)
Sequence of UniProt Q9H1E3 (Q9H1E3 whole entry, looked up): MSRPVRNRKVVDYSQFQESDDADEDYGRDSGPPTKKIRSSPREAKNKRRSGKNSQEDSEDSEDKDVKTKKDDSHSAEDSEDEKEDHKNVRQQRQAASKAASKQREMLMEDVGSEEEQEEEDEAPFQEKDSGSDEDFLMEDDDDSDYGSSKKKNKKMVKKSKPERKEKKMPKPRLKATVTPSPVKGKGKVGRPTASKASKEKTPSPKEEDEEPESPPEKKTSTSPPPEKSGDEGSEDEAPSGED
inactive: erlotinib 0.045 | [1] -0.098 | [2] -0.002 | [3] -0.029 | [4] -0.052 | [5] 0 | [6] -0.089 | [7] 0.033 | [8] 0.067 | [9] -0.002 | IRAK-1-4 Inhibitor I 0.094 | ibrutinib -0.018 | [10] 0.208 | ralimetinib -0.054 | [11] 0.018 | [12] 0.138 | [13] -0.029 | pinometostat -0.061 | [14] 0.021
active: [15] -0.454

NRF1 isoform 4 (UniProt Q16656)
Sequence of UniProt Q16656 (Q16656 whole entry, looked up): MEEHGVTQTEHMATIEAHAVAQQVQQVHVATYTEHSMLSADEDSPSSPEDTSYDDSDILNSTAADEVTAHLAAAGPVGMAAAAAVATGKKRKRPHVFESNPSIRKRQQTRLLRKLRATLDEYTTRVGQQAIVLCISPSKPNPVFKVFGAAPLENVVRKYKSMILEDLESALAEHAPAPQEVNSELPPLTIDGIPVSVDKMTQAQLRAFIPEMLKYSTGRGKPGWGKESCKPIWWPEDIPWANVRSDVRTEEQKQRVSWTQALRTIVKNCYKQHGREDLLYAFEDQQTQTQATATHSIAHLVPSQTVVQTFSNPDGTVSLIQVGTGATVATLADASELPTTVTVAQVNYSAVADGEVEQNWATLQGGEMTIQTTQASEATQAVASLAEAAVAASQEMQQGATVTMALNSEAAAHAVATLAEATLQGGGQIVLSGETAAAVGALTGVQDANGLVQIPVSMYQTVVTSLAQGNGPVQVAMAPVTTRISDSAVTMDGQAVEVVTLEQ
active: [15] -0.419
inactive: erlotinib 0.079 | [1] 0.012 | [2] -0.161 | [3] -0.028 | [4] 0.053 | [5] -0.001 | [6] -0.012 | [7] -0.116 | [8] -0.051 | [9] -0.003 | IRAK-1-4 Inhibitor I -0.014 | ibrutinib -0.007 | [10] -0.059 | ralimetinib 0.024 | [11] 0.082 | [12] -0.125 | [13] -0.025 | pinometostat -0.004 | [14] -0.037

NSMCE4A (UniProt Q9NXX6)
Sequence of UniProt Q9NXX6 (Q9NXX6 whole entry, looked up): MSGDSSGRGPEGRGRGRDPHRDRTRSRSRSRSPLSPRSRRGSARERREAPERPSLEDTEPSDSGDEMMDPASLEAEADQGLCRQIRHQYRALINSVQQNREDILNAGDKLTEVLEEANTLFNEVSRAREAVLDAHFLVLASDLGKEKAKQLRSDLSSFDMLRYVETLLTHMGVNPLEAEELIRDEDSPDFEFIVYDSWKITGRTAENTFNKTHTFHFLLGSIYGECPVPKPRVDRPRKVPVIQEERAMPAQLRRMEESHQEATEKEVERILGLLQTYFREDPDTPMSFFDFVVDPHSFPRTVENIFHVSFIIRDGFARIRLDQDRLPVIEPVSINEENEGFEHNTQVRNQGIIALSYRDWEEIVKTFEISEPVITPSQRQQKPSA
inactive: erlotinib -0.044 | [1] 0.028 | [2] -0.002 | [3] 0.072 | [4] 0.182 | [5] -0.138 | [6] -0.031 | [7] -0.192 | [8] 0.056 | [9] 0.117 | IRAK-1-4 Inhibitor I 0.077 | ibrutinib -0.116 | [10] -0.059 | ralimetinib 0.051 | [11] 0.003 | [12] 0.252 | [13] 0.008 | pinometostat 0 | [14] -0.052 | [15] -0.124

NMD3 (UniProt Q96D46)
inactive: erlotinib 0.025 | [1] 0.011 | [2] 0.052 | [3] 0.023 | [4] 0.009 | [5] -0.02 | [6] 0.05 | [7] 0.013 | [8] 0.064 | IRAK-1-4 Inhibitor I 0.001 | ibrutinib -0.046 | [10] 0.017 | ralimetinib -0.049 | [11] -0.104 | [12] -0.069 | [13] -0.141 | pinometostat -0.026 | [14] -0.064
active: [9] -0.281 | [15] -0.392

MRPL50 (UniProt Q8N5N7)
inactive: erlotinib -0.107 | [1] -0.033 | [2] 0.048 | [3] 0.004 | [4] -0.008 | [5] 0.066 | [6] 0.312 | [7] 0.072 | [8] -0.084 | [9] -0.073 | IRAK-1-4 Inhibitor I -0.036 | ibrutinib 0.052 | [10] 0.036 | ralimetinib 0.315 | [11] -0.001 | [12] -0.014 | [13] -0.203 | pinometostat -0.01 | [14] 0.04 | [15] 0.16

NACC1 (UniProt Q96RE7)
Sequence of UniProt Q96RE7 (Q96RE7 whole entry, looked up): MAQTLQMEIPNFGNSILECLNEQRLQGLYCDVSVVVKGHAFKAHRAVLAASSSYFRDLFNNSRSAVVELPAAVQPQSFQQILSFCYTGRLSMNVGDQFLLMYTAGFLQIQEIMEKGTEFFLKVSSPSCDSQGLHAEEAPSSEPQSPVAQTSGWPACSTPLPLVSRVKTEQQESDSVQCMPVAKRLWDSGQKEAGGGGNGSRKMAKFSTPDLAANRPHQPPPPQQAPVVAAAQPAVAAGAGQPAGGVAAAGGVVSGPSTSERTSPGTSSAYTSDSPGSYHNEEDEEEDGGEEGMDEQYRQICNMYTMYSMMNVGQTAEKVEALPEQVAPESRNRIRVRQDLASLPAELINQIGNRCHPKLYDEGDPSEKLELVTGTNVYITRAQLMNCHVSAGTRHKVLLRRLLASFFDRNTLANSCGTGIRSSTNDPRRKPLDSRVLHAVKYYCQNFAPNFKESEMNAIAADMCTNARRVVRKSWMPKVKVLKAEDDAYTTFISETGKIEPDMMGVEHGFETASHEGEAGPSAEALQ
active: [12] -0.352
inactive: erlotinib 0.134 | [1] 0.242 | [2] 0.065 | [3] -0.034 | [4] -0.017 | [5] 0.05 | [6] -0.02 | [7] -0.08 | [8] -0.059 | [9] -0.01 | IRAK-1-4 Inhibitor I -0.026 | ibrutinib -0.048 | [10] -0.109 | ralimetinib -0.017 | [11] -0.058 | [13] -0.014 | pinometostat -0.015 | [14] 0.034 | [15] -0.193

NT5DC1 (UniProt Q5TFE4)
Sequence of UniProt Q5TFE4 (Q5TFE4 whole entry, looked up): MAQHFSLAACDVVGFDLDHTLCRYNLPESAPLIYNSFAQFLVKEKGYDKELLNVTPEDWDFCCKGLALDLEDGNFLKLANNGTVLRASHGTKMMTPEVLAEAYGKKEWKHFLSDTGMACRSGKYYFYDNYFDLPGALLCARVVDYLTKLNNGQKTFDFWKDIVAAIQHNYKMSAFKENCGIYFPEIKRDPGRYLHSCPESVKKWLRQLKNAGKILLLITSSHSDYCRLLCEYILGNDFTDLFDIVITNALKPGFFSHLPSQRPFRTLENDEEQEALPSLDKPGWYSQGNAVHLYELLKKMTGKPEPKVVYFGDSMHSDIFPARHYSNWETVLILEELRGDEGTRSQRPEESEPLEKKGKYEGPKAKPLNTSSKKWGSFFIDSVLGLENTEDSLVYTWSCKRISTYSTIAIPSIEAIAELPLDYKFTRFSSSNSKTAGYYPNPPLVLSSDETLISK
inactive: erlotinib 0.071 | [1] 0.001 | [2] 0.087 | [3] -0.019 | [4] 0.087 | [5] -0.008 | [6] 0.02 | [7] 0.02 | [8] 0.008 | [9] 0.028 | IRAK-1-4 Inhibitor I 0.049 | ibrutinib 0.021 | [10] -0.039 | ralimetinib -0.054 | [11] -0.019 | [12] 0.02 | [13] -0.011 | pinometostat -0.024 | [14] -0.001 | [15] -0.022

NUP85 (UniProt Q9BW27)
inactive: erlotinib 0.046 | [1] 0.08 | [2] 0.037 | [3] 0.036 | [4] 0 | [5] 0.028 | [6] -0.012 | [7] -0.066 | [8] -0.051 | [9] 0.008 | IRAK-1-4 Inhibitor I -0.011 | ibrutinib -0.027 | [10] -0.058 | ralimetinib -0.036 | [11] -0.013 | [12] -0.048 | [13] -0.026 | pinometostat -0.033 | [14] 0.04 | [15] 0.015

OTULIN (UniProt Q96BN8)
Sequence of UniProt Q96BN8 (Q96BN8 whole entry, looked up): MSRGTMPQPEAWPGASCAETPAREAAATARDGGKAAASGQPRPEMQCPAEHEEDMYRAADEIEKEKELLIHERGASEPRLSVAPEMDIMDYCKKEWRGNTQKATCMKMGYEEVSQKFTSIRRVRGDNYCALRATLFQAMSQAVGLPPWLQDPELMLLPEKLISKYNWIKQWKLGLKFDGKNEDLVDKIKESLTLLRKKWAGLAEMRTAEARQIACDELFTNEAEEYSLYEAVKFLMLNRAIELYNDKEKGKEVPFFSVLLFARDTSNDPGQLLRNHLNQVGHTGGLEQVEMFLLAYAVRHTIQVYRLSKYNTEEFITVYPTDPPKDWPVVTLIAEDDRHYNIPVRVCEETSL
active: [12] -0.362
inactive: erlotinib -0.023 | [1] 0.054 | [2] 0.091 | [3] -0.143 | [4] 0.066 | [5] 0.06 | [6] -0.027 | [7] 0.039 | [8] -0.042 | [9] -0.086 | IRAK-1-4 Inhibitor I 0.021 | ibrutinib -0.025 | [10] -0.003 | ralimetinib -0.01 | [11] -0.059 | [13] 0.024 | pinometostat 0.034 | [14] -0.02 | [15] 0.008

NDUFA4 (UniProt O00483)
Sequence of UniProt O00483 (O00483 whole entry, looked up): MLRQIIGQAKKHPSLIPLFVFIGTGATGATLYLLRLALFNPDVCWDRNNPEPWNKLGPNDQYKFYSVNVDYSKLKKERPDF
inactive: erlotinib -0.134 | [1] 0.002 | [2] 0.258 | [3] 0.042 | [4] 0.047 | [5] 0.072 | [6] 0.038 | [7] 0.011 | [8] 0.086 | [9] -0.017 | IRAK-1-4 Inhibitor I 0 | ibrutinib -0.019 | [10] -0.024 | ralimetinib -0.098 | [11] -0.029 | [12] -0.018 | [13] -0.009 | pinometostat -0.013 | [14] 0.032 | [15] 0.126

MON1B (UniProt Q7L1V2)
Sequence of UniProt Q7L1V2 (Q7L1V2 whole entry, looked up): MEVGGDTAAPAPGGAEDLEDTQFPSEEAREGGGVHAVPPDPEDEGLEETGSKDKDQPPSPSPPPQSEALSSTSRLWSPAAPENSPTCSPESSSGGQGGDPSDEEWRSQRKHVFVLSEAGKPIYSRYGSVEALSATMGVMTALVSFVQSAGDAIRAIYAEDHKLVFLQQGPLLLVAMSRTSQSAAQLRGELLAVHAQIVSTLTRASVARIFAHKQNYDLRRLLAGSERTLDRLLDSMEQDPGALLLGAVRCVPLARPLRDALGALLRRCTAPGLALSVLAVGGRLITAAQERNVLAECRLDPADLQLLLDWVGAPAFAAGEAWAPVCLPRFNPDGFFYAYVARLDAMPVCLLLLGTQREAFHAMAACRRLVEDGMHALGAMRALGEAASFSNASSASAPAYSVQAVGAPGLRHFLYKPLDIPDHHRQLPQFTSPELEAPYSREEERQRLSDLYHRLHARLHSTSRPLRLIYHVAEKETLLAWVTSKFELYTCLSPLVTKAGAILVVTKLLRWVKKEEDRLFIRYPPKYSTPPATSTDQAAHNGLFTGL
inactive: erlotinib 0.016 | [1] 0.04 | [2] -0.021 | [3] 0.023 | [4] 0.089 | [5] -0.01 | [6] 0.066 | [7] -0.004 | [8] -0.005 | [9] -0.006 | IRAK-1-4 Inhibitor I 0.047 | ibrutinib 0.037 | [10] -0.013 | ralimetinib 0.095 | [11] -0.006 | [13] 0 | pinometostat -0.039 | [14] -0.023 | [15] 0
active: [12] -0.406
